Reference: PubChem BioAssay AID1347426 (Functional Genomics Laboratory (NCATS/FGL), 2020)
The campaign covered roughly 31,000 sequences. About 1,400 (4.5%) were called active. This excerpt belongs to a sample that is enriched for actives. Values without a mark were called inactive.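 Rule for the calls: active = median seed-adjusted z-score above 1 or below -1; inactive = the rest.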

Assay: Novel Modifiers of Survival Motor Neuron (SMN) Protein: Gene Identification via Genome-wide siRNA Screen;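 note: luminescence tracks full-length SMN protein made from the SMN2 reporter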
Conditions: HEK293T SMN2-luciferase reporter, siRNA knockdown, 72 h; actives lie on both sides
How it was run: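 Each of three siRNAs per gene is reverse-transfected (1 pmol) into reporter HEK293T cells whose luciferase output tracks SMN protein level. After 72 h culture, ONE-Glo luminescence is control-normalized, log10-transformed and MAD-standardized; Common Seed Analysis deprioritizes seed-driven hits.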

| Sequence | median seed-adjusted z-score |
| --- | --- |
| CCAUCACCCGUGAAGAGAATT against CRYAB | 0.354 |
| CCUUGGAGGAGAUCGCUGATT against TEKT2 | -0.349 |
| GGCCCGAGCUGAUUGACUATT against ACTN1 | 0 |
| AGGAGAUUCUGAACAGGCUTT against GPR26 | -1.33 (active) |
| GCAUGACCCUCGUCACAUATT against THBS1 | -0.847 |
| GGAUCGAACCCAUGGAUCATT against ROCK2 | -0.149 |
| GCAGCUUUAACCAUUAAAATT against LTB4R | 0.498 |
| CCCUUAAUAGAGAGAGUUATT against AADAT | 0.0891 |
| CUAAGGAAGUAGUUGAUUATT against HADHB | -0.188 |
| GAUUCGUUCUUCUACAACUTT against PSMD2 | -1.44 (active) |
| GAAAUGUACCCUCCAGAAATT against CCNB1 | 0.163 |
| GGCACGGUUUUGGUCGAAATT against FREM2 | 0.143 |
| AGAUCGACAAGAUGCAAGATT against FOXN1 | 0.226 |
| GGAUCCUAUUGAGAGGCUATT against HS2ST1 | 0.421 |
| AGAGGAAGAUAGAUUUUCUTT against PFDN5 | 0.562 |
| GGAUAGAUGUUUCUAUCAATT against SUZ12 | -1.65 (active) |
| GACCAGAUGUGGACAAUCATT against TAF6 | -1.36 (active) |
| GCAGCAACCUUGUCAUCCATT against ZNF692 | 0.556 |
| GCUUUGCAGUGAAUAUCGATT against SPINK5 | 0.26 |
| UCUUAUUUAUUCUACAUCCTT against TNFRSF6B | 0.0458 |
| GGUAUCACCUAUACAGAAATT against FKBP11 | -0.085 |
| GACUACGACUGGUUCUUCATT against CSGLCA-T | 0.146 |
| CUUCUGAACUCGGUCCUCATT against SLC5A5 | 1.01 (active) |

| Sequence | median seed-adjusted z-score |
| --- | --- |
| GAGUUAACGUAUCAGAACATT against LRRFIP1 | -0.181 |
| GCCUGUCCUUCUCCAUUGATT against ISX | 1.99 (active) |
| GCACAGGACAGACAGGCUATT against SRC | -0.0246 |
| CUAUGAAAAUUGCAGGAGATT against GCM2 | -0.241 |
| GGAUAUUGGAUUGCCUAGATT against TCFL5 | 1.52 (active) |
| GCCUAAACAGUGACCGAUUTT against BDH1 | -0.0253 |
| CGAGCUGACUUCAACAGGATT against STC1 | -1.36 (active) |
| GCUUCUAUAUUCAUGCUAATT against DDX6 | 1.12 (active) |
| GGACCGCAGCAAUGACAUUTT against SH3KBP1 | -0.34 |
| CCAAAGGAGUCAGCACUGUTT against PLXNA1 | 0 |
| CUGCGGACCCAAUACAUGATT against ARID3A | -1.11 (active) |
| GCAAGAAACUCCACCCUUUTT against RGS3 | 0.065 |
| CCAACCACCAGAUCUAUGATT against LBX1 | -0.36 |
| GGAUAAUGGAGAACUCAGATT against NSFL1C | -0.0899 |
| CCCACACUCUAGACUGAAATT against MEF2D | 0.0021 |
| CCGCAUAGCUCAUAGGAUATT against SMARCA2 | -0.458 |
| GGAGCAUACAGAACGGACATT against SIPA1L3 | 0 |
| GAAGGACAUGUACAAGAAATT against ITPKA | -0.136 |
| GCUCAAAGGUCUCACCUGCTT against SLC35A2 | 1.06 (active) |
| GCAAAGCCCUGUCAAACAATT against NPM2 | 0.215 |
| GAGCUUCACUCAAAAAUCATT against ZNF160 | -0.454 |
| CAGCAAUUCGUGGAGCUCATT against STX4 | 0.759 |
| CCAUUGUCUUCCACCGAAATT against RAN | -3.09 (active) |

| Sequence | median seed-adjusted z-score |
| --- | --- |
| GCAAGUCCACGUUCCUCAATT against GNA12 | 0.598 |
| CCAUAGUCUUCAUCUACGATT against GPR153 | -1.08 (active) |
| AGGCCUUUCUUACCCAGAATT against MAP2K1 | 0.942 |
| ACAAAGCUGCUGUGCUAUATT against BET1 | 0.394 |
| GAGUGGGCGUGGAUAGAAATT against PSMC2 | -1.96 (active) |
| GGAGCGGAAUGAACUCAAATT against RILP | 0.503 |
| GCAGAAACCCAGAUCGAGATT against PLAT | 0.246 |
| AGAGUGGAUUUGUACCAAATT against RAB39B | 0.485 |
| CUUAGACUGUUUCCACUUATT against PARK2 | 0.146 |
| CUACCGAUGCUGAAAGACATT against PGM3 | -0.527 |
| GGUCACCACUUGCAAGCUATT against ANG | -0.481 |
| GGAUUCAUGAGUCUAUAUATT against SLC25A27 | 0.0916 |
| GGUAAACGAGAUCAACUUUTT against DVL3 | -0.57 |
| CGGUCUCACCUGCACCAAATT against SSPO | 0.397 |
| GAUGGGACAUCGUUGCUCATT against OASL | 1.02 (active) |
| GAGAAAAUCUAUAUCCGGATT against NR2C2 | -0.498 |
| GGGUCAUACGAAUACCGAUTT against VIPR2 | 0.706 |
| GAGUGAUCAGAGACCGAAATT against IARS | -0.198 |
| CACUAUAUCUAUAUCGAAATT against PLD1 | 0.518 |
| GAUAAAAACAGUCCUUUCUTT against FXYD3 | 0.254 |
| AGAUCUGCAUGAAACAACATT against VPS16 | 0.306 |
| GGGUCCUGUUCAUAAAGGATT against KCTD10 | -0.506 |
| GCUCAUUCCUUUUCGAGCATT against PEG3 | 0.5 |
